Here are results for 8 compounds from PubChem BioAssay (Tox21).

SMILES strings stand for the structures. Where “and” joins values, the source holds several entries; their conditions need not be identical. Equal values may be shown once. Inconclusive results are not listed. Calls of active or inactive are those of the source. Unless noted, the call rests on the fitted dose curve; in most records, active means well fitted curve in the direction sought with a large enough effect in the repeat runs; inconclusive means weak or mixed curves; inactive means no such curve, though single readings can be large; an effect the other way counts as inactive or inconclusive.

Assay [1] is described as follows: qHTS assay to test for compound auto fluorescence at 535 nm (green) in HEK293 cells (AID 720680). In general terms: qHTS replaces the single test concentration by a dilution series.
Assay [2] is described as follows: qHTS assay to test for compound auto fluorescence at 460 nm (blue) in HEK293 cell free culture (AID 720681). In outline: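 Test compounds were pinned into cell-free culture medium (DMEM with 10% FBS) and fluorescence was read directly at Ex/Em 405/460 nm. Signals were expressed as fluorescence equivalents of triamterene, with DMSO vehicle as control.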
Assay [3] is described as follows: qHTS assay to test for compound auto fluorescence at 535 nm (green) in HEK293 cell free culture (AID 720682). The method, boiled down: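 No cells present: wells hold DMEM supplemented with 10% FBS, into which compound or vehicle is pinned. Green emission is then recorded (485 nm excitation, 535 nm emission) and scaled to fluorescein.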
The nature of assay [4]: qHTS assay to test for compound auto fluorescence at 460 nm (blue) in HepG2 cell free culture (AID 720685). The method, boiled down:
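Cell-free plates of MEM plus 10% FBS received 23 nL compound or DMSO vehicle; blue-channel (405/460 nm) intensity scored against triamterene as reference fluorophore.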

Assay [5] in a line: qHTS assay to test for compound auto fluorescence at 535 nm (green) in HepG2 cell free culture (AID 720686).
A short description of assay [6]: qHTS assay to test for compound auto fluorescence at 460 nm (blue) in HepG2 cells (AID 720687). The method, boiled down: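 Cells (2,000/well in MEM with 10% FBS) attached overnight at 37 C, then were exposed to compound or DMSO for 1 hr at 37 C, 5% CO2. Fluorescence read at Ex/Em 405/460 nm, expressed as triamterene-equivalent signal.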
Assay [7] in a line: qHTS assay for identifying genotoxic compounds that show differential cytotoxicity against isogenic chicken DT40 cell lines with known DNA damage response pathways - wild type cell line (AID 743012). Further: nearly all actives have a fitted effect of over 60% in size. Further: potency means the concentration at half of the fitted maximal effect. The method, boiled down:
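CellTiter-Glo luminescence readout of viability in wild type DT40 cells after 40 h compound exposure at 37 C/5% CO2; 300 cells/well; reagent incubated 30 min at room temperature before reading.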

A short description of assay [8]: qHTS assay for identifying genotoxic compounds that show differential cytotoxicity against isogenic chicken DT40 cell lines with known DNA damage response pathways - Rev3 mutant cell line (AID 743014). Further: nearly all actives have a fitted effect of over 55% in size. Further: potency means the concentration at half of the fitted maximal effect.
Assay [9] is described as follows: qHTS assay to identify small molecule antagonists of the androgen receptor (AR) signaling pathway - cell viability counter screen (AID 743033; further: nearly all actives have a fitted effect of over 45% in size).
A short description of assay [10]: qHTS assay to test for compound auto fluorescence at 590 nm (red) in HEK293 cell free culture (AID 720683). The method, boiled down:
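Tox21 10K library compounds were pinned into cell-free DMEM with 10% FBS and fluorescence was read at excitation 540 nm. Activity is expressed as Rose Bengal sodium equivalency.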

The nature of assay [11]: qHTS assay to identify small molecule antagonists of the glucocorticoid receptor (GR) signaling pathway - cell viability counter screen (AID 720693). Further: nearly all actives have a fitted effect of over 55% in size.
Assay [12] in a line: qHTS assay for identifying genotoxic compounds that show differential cytotoxicity against isogenic chicken DT40 cell lines with known DNA damage response pathways - Rad54/Ku70 mutant cell line (AID 743015). Further: nearly all actives have a fitted effect of over 60% in size. Further: potency means the concentration at half of the fitted maximal effect.
Assay [13] is described as follows: qHTS assay to identify small molecule antagonists of the androgen receptor (AR) signaling pathway using the MDA cell line - cell viability counter screen (AID 743041; further: nearly all actives have a fitted effect of over 45% in size). In outline: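 qHTS viability read-out; MDA-kb2 AR-luc; R1881-stimulated; 16 h exposure at 37C, 0% CO2; CellTiter-Fluor, 30 min; fluorescence intensity.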
The target in assay [14] is Glucocorticoid receptor (Homo sapiens) (UniProt P04150). As to the kind of experiment: qHTS assay to identify small molecule antagonists of the glucocorticoid receptor (GR) signaling pathway (AID 720692; active means well fitted inhibition curve with a large enough effect in the signal ratio in the repeat runs, not every such curve was filed as active; the % refers to the signal ratio; further: potency means the concentration at half of the fitted maximal effect). The method, boiled down:
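Read-out: beta-lactamase FRET substrate fluorescence, 2 h at room temperature, in HeLa cells stably carrying a GRE-driven bla reporter. Compounds were co-incubated with 5 nM dexamethasone agonist (final) for 18 h at 37 C.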

Assay [15] can be described thus: qHTS assay to test for compound auto fluorescence at 590 nm (red) in HepG2 cell free culture (AID 720684). In outline: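 Readout: intrinsic compound fluorescence at 590 nm emission after 540 nm excitation, scaled to Rose Bengal sodium. Matrix was cell-free MEM with 10% FBS; DMSO vehicle wells served as control.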
Assay [16] has as its target Glucocorticoid receptor (Homo sapiens) (UniProt P04150). Description: qHTS assay to identify small molecule agonists of the glucocorticoid receptor (GR) signaling pathway (AID 720691; active means well fitted activation curve with a large enough effect in the signal ratio in the repeat runs, not every such curve was filed as active; the % refers to the signal ratio). The settings on record: GR-bla HeLa, beta-lactamase reporter ratio, 18 h; activation: at 62.4 µM (top of the series). The method, boiled down: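 HeLa GR-bla reporter line; cells pre-incubated 4 h, compound in DMSO 18 h at 37 C; LiveBLAzer B/G FRET substrate 2 h RT; fluorescence intensity read-out.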

Assay [17] addresses Androgen receptor (Homo sapiens) (UniProt P10275). As to the kind of experiment: qHTS assay to identify small molecule antagonists of the androgen receptor (AR) signaling pathway (AID 743035; active means well fitted inhibition curve with a large enough effect in the signal ratio in the repeat runs, not every such curve was filed as active; the % refers to the signal ratio). The method, boiled down:
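AR-bla HEK293 reporter cells; 4 h settle at 37C/5% CO2; compound + R1881 agonist, 16 h at 37C; LiveBLAzer B/G FRET substrate 2 h RT; fluorescence intensity read. qHTS format.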

For assay [18] the target is unchanged. As to the kind of experiment: qHTS assay to identify small molecule agonists of the androgen receptor (AR) signaling pathway (AID 743036; active means well fitted activation curve with a large enough effect in the signal ratio in the repeat runs, with a control signal flat, not every such curve was filed as active; the % refers to the signal ratio). The method, boiled down:
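Quantitative HTS of the Tox21 10K library in HEK293 cells bearing a stably integrated UAS-controlled beta-lactamase reporter. Compound exposure lasted 16 h at 37C. Reporter activity was detected by FRET substrate fluorescence after 2 h at room temperature.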

For assay [19] the target is unchanged. As to the kind of experiment: qHTS assay to identify small molecule agonists of the androgen receptor (AR) signaling pathway using the MDA cell line (AID 743040; further: nearly all actives have a fitted effect of over 20% in size). In outline:
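Agonist activity is measured as luciferase luminescence in human MDA-kb2 cells whose MMTV reporter responds to both AR and GR. Compounds in DMSO incubate 16 h at 37C, 0% CO2, and ONE-Glo is read after 30 min.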

Assay [20] shares this target. As to the kind of experiment: qHTS assay to identify small molecule antagonists of the androgen receptor (AR) signaling pathway using the MDA cell line (AID 743042; further: nearly all actives have a fitted effect of over 55% in size). In outline:
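MDA-kb2 cells (human breast carcinoma, stably carrying an MMTV-luciferase reporter responsive to AR and GR) were plated at 3,000 cells/well and preincubated 5 hr at 37C, then given compound plus R1881 agonist for 16 h. ONE-Glo luminescence was read.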

Sequence of Androgen receptor (Homo sapiens) (P10275 whole entry, looked up): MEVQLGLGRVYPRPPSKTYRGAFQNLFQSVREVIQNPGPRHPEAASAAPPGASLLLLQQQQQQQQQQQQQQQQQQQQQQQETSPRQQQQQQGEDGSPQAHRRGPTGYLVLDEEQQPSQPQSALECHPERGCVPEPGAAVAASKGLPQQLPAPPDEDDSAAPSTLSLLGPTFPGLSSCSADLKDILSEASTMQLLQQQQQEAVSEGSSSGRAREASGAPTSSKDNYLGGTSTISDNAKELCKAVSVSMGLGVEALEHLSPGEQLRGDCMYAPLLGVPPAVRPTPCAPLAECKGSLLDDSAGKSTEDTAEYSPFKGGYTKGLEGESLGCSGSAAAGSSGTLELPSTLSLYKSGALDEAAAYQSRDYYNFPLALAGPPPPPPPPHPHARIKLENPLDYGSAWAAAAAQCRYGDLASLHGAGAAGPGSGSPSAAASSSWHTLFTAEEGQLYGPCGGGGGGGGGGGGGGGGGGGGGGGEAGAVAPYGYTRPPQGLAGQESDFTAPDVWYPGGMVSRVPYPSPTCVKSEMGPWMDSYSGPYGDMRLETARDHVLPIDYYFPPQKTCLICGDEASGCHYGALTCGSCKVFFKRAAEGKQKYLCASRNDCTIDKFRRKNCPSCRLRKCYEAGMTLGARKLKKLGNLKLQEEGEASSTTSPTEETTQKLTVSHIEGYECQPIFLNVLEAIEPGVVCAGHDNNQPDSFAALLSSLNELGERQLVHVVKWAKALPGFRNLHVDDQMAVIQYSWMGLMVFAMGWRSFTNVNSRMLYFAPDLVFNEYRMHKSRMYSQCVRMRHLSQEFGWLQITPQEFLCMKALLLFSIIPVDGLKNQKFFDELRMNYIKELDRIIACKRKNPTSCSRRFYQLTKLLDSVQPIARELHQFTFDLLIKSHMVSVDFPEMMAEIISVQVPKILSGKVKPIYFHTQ
Sequence of Glucocorticoid receptor (Homo sapiens) (P04150 whole entry, looked up): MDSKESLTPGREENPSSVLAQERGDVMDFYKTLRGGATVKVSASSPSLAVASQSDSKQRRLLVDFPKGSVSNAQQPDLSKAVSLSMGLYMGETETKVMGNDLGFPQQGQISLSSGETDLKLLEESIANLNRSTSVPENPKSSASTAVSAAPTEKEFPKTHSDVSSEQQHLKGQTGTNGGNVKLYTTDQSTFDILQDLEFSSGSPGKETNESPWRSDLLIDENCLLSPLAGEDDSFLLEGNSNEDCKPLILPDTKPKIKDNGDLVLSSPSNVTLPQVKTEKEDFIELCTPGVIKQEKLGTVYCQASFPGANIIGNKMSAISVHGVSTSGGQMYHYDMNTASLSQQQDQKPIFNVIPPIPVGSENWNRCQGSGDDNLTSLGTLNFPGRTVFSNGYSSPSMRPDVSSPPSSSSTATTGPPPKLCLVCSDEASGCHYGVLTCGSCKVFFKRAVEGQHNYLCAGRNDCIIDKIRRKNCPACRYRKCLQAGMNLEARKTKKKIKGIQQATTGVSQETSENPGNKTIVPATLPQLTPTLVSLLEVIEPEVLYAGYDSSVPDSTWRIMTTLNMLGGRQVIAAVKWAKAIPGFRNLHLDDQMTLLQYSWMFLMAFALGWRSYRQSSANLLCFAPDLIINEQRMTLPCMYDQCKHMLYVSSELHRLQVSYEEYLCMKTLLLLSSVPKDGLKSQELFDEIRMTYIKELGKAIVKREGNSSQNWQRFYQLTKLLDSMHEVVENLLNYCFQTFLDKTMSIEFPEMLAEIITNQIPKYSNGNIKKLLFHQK

With `CCC(C)(C)c1ccc(CC(C)CN2C[C@@H](C)O[C@@H](C)C2)cc1` (some centres not stated), the compound was classed as inactive in assay [1] and in [3]. The Potency entry in [2], in assay [4], in assay [5], in [6] and in [9] was “inactive” each time. Also, the Potency is 841 nM (active) in [7] and 668 nM (active) in assay [8].
On to `O=C(N[C@H](CO)[C@H](O)c1ccc([N+](=O)[O-])cc1)C(Cl)Cl`, for which the compound was classed as inactive in [1], in [3] and in assay [10]. Also, the Potency entry in [2], in assay [4], in assay [5], in assay [6], in [11] and in [9] was “inactive” throughout. Further, in assay [13], the Potency entry was “inactive”. The Potency is 5.96 µM (active) and 15.4 µM (active) in [7]; 7.5 µM (active) and 17.2 µM (active) in assay [8]; 8.41 µM (active) and 19.7 µM (active) in [12].
Take `c1ccc(-c2ccc(C(c3ccccc3)n3ccnc3)cc2)cc1` (configuration not stated): the result in assay [1] and in assay [3] was inactive. The Potency result in assay [2], in assay [4], in assay [5], in assay [6], in assay [11] and in assay [9] was “inactive” each time. The Potency entry in assay [13] is “inactive”. Further, the Potency in assay [14] is 23.9 µM (active).
Take `CCN(CC)CCNC(=O)c1ccc(NS(C)(=O)=O)cc1`: the outcome in assay [1], in assay [10] and in assay [15] was inactive. Further, the Potency result in assay [2], in [4], in assay [5], in assay [6], in assay [16] and in assay [14] was “inactive” throughout. Also, the Potency entry in [11], in [7], in assay [8], in assay [12], in [9] and in assay [13] was “inactive” throughout.
Regarding `C[S+](CC[C@H](N)C(=O)O)C[C@H]1O[C@@H](n2cnc3c(N)ncnc32)[C@H](O)[C@@H]1O` (some centres not stated), the compound was classed as inactive in [1], in [3] and in assay [10]. The Potency entry in assay [2], in assay [4], in [5], in assay [6], in [11] and in assay [7] was “inactive” throughout. The Potency result in [8], in assay [12], in assay [9] and in assay [13] was “inactive” throughout.
Take `COc1ccc(/C=C/C(=O)O)cc1`: the compound was classed as inactive in [1], in [10] and in assay [15]. Also, the Potency result in assay [2], in assay [4], in assay [5], in assay [16], in assay [14] and in assay [11] was “inactive” in each case. Moreover, the Potency result in assay [7], in assay [8], in assay [12], in assay [9], in [17] and in [18] was “inactive” each time. Besides, the Potency result in [19], in assay [13] and in [20] was “inactive” each time.
Take `CCOC(=O)[C@H](CCc1ccccc1)N[C@@H](C)C(=O)N1[C@H](C(=O)O)C[C@H]2CCCC[C@@H]21`: the call in [1] and in assay [15] was inactive. Moreover, the Potency entry in [2], in assay [4], in assay [5], in assay [16], in assay [14] and in assay [11] was “inactive” each time. Besides, the Potency entry in assay [7], in assay [8], in assay [12], in [9], in assay [17] and in assay [18] was “inactive” each time. In addition, the Potency entry in [19], in assay [13] and in assay [20] was “inactive” in each case.
On to `Oc1ccc(Cl)cc1C1CCCC1`, for which the compound was classed as inactive in [1], in assay [10] and in assay [15]. The Potency result in assay [2], in assay [4], in [5], in [6], in assay [11] and in [13] was “inactive” in each case. Also, the results for the Potency in assay [7], in [8] and in [12] were 48600 nM (active), 15400 nM (active) and 27.3 µM (active), respectively.
